Assay outcomes from PubChem.
Hits are enriched below; roughly 15% of the tested compounds scored in any of these assays.
RORg inh = qHTS for inhibitors of ROR gamma transcriptional activity. Potency, µM (doses to about 53.6 µM), most hits filed as inhibitors. Drosophila S2 Gal4-RORgamma UAS-luciferase reporter, 20 h. actives 5.4% (n = 310,000). AID 2551, 2010; also: nearly all actives have a fitted effect of over 60% in size
Target sequence (P51450 whole entry, looked up, the tested form may be a part): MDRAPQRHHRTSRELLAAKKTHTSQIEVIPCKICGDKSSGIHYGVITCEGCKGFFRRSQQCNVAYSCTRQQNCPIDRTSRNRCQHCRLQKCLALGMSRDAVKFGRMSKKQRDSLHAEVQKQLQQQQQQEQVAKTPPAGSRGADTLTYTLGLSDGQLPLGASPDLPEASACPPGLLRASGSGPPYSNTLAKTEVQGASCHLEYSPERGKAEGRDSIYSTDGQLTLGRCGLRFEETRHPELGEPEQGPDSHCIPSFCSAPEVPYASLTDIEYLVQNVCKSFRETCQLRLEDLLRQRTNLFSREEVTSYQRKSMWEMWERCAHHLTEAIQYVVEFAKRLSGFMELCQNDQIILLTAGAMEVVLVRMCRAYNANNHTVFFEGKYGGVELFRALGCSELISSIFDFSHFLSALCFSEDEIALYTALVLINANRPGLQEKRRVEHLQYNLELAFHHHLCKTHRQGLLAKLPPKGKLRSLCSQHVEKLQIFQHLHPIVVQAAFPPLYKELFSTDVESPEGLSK
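Luminescence from a UAS-regulated Photinus luciferase reporter in stably transfected Drosophila Schneider cells is measured; decreased signal marks ROR gamma inhibition. Fusion expression is induced by 700 uM copper sulfate for 20 hr.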
TDP1 cell noCPT = qHTS for Inhibitors of human tyrosyl-DNA phosphodiesterase 1 (TDP1): qHTS in cells in absence of CPT; DT40 Tdp1-/- hTDP1 cells, no CPT, ATP luminescence, 48 h; actives 15% (n = 420,000); Potency, µM (series often up to 46.2 µM), actives largely listed as inhibitors; also: nearly all actives have a fitted effect of over 55% in size
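Growth kinetics read by CellTiter-Glo luminescence after ≥48 hr at 37 °C. Cells: DT40 Tdp1-/- stably carrying human TDP1, 400 per well, compound exposure in the absence of CPT (DMSO vehicle).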
DT40 TDP1 CPT = qHTS for Inhibitors of human tyrosyl-DNA phosphodiesterase 1 (TDP1): qHTS in cells in presence of CPT; chicken DT40 Tdp1-/-;hTDP1 cells + 20 nM CPT, ATP luminescence, 48 h; actives 12% (n = 420,000); Potency, µM (titrated, usually from 46.2 µM), actives largely listed as inhibitors; also: nearly all actives have a fitted effect of over 55% in size
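Chicken DT40 Tdp1-/- cells complemented with human TDP1, 400 cells/well, exposed to compounds plus 20 nM camptothecin for at least 48 h at 37 C; viability read as ATP content by CellTiter-Glo luminescence.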
12-LOX inh = Primary qHTS assay for inhibitors of human arachidonate 12S-lipoxygenase (ALOX12): Round 2; Polyunsaturated fatty acid lipoxygenase ALOX12 (Homo sapiens), P18054; purified 12hLO, xylenol orange hydroperoxide absorbance; Potency, µM (top dose mostly 108 µM), hits mostly inhibitors; actives 1.1% (n = 580,000); AID 1671190, 2021
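Hydroperoxide product was detected by ferrous iron/xylenol orange as the 573 to 405 nm absorbance ratio. Arachidonic acid at 40 uM (final) was turned over for 30 min at room temperature by 150 nM human 12hLO, pH 7.0 Hepes buffer, after 15 min compound preincubation.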
ELG1 repair inh = qHTS screen for small molecules that inhibit ELG1-dependent DNA repair in human embryonic kidney (HEK293T) cells expressing luciferase-tagged ELG1; actives 2.3% (n = 330,000); Potency, µM (top dose mostly 46.1 µM), hits mostly inhibitors; HEK293T ELG1-luciferase reporter, luminescence, 16 h; DNA damage induced by 5-fluorouridine; also: nearly all actives have a fitted effect of over 55% in size
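Step one: seed 2,000 cells per well. Step two: pin-transfer compound or DMSO alongside 5-fluorouridine. Step three: incubate 16 hr, 37 °C, 5% CO2. Step four: add ONE-Glo, wait 30 min, read luminescence.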
Gal4-VP16 FLuc = VP16 counterscreen qHTS for inhibitors of ROR gamma transcriptional activity | Drosophila S2 Gal4-VP16 UAS-luciferase, luminescence, 20 h | Potency, µM (titrated, usually from 53.6 µM), hits mostly inhibitors | actives 3.5% (n = 310,000) | AID 2546, 2010;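 also: Gal4-VP16 expression switched on by copper sulfate through the metallothionein promoter; nearly all actives have a fitted effect of over 50% in size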
Numbers stand for hits; n = inactive; u = inconclusive; x = not tested or not shown; [ ] = dose if it differs, or a comment. Calls follow the shape of the dose curve; as a rule, active = well fitted curve in the direction sought with a large enough effect; inconclusive = small, poorly fitted or top-dose-only effect, or another doubt; inactive = no such curve, though single readings can be large; an effect the other way counts as inactive or inconclusive.

SMILES	RORg inh	TDP1 cell noCPT	DT40 TDP1 CPT	12-LOX inh	ELG1 repair inh	Gal4-VP16 FLuc
O=C(COc1ccc2c(-c3ccccc3)cc(=O)oc2c1)NC1CCCC1	x	x	x	n	x	x
Cc1ccc2c(C)c(CCC(=O)Nc3ccc(F)cc3F)c(=O)oc2c1	x	x	x	n	x	x
CCC(CC)NC(=O)Nc1ccc(C)cc1Br	x	x	x	n	x	x
O=C(COc1ccccc1Cl)NC(=S)Nc1ccc(CN2CCOCC2)cc1	n	n	n	n	n	n
O=C(O)C1CCCN(S(=O)(=O)c2ccc(F)cc2)C1 (centres undefined)	n	n	n	n	n	n
COc1c2c(cc3oc(=O)c4c5ccc(O)cc5oc4c13)OC(C)(C)CC2	x	16.4µM	16.4µM	n	x	x
N/C(=N\OC(=O)COc1ccc2ccccc2c1)c1ccncc1	n	u	21µM	x	n	n
Cc1ccc(NC(=O)CCc2ncc(-c3ccccc3F)o2)cc1	x	x	x	n	x	x
CCOC(=O)C1(CC2CC2)CCN(Cc2ccc(C(=O)OC)cc2)CC1	n	23µM	u	n	n	n
O=C(N/N=C/c1ccc(Br)s1)c1cccs1	3.2µM	21µM	16µM	n	u	5µM
COc1cc(-c2nnc3sc(Cc4ccc(Cl)cc4)nn23)cc(OC)c1OC	x	9.2µM	11.6µM	u	x	x
CCCc1nc2ccc(Cl)cn2c1Cc1ccc(C)cc1	x	23.1µM	23.1µM	u	x	x
COc1ccc(-c2nc3cc(NC(=O)Cc4ccc(Cl)cc4)ccc3o2)cc1OC	x	13µM	16.4µM	u	x	x
CC(C)N(Cc1ccccc1)C(=O)c1cc2ccc3cccnc3c2[nH]1	x	18.4µM	16.4µM	n	x	x
CCN(C(=O)C1CCCCC1)C1CC1	x	x	x	n	x	x
c1ccc(NCc2cccnc2)cc1	n	n	n	n	n	n
Cc1[nH]n(C(N)=S)c(=O)c1N=Nc1cc(-c2ccc(Br)cc2)[nH]n1	1.58µM	2.91µM	3.26µM	u	u	n
COc1ccc(CNC(=S)Nc2cc(C)ccc2C)cc1	7.9µM	18µM	u	u	n	7.1µM
CCOC(=O)[C@]12CCCC=C1N(Cc1ccc(Cl)cc1Cl)C(=O)[C@H](CC(=O)NCC1CCCCC1)C2	x	u	23µM	n	x	x
COc1cccc(/C=C/c2nc(C#N)c(NC3CCCCC3)o2)c1	x	4.1µM	u	n	x	x
COCCc1nncn1C1CCN(S(=O)(=O)c2cc(F)ccc2F)CC1	x	x	x	n	x	x
COc1ccc2c(COC(=O)CNC(=O)c3ccc(C)c(C)c3)cc(=O)oc2c1	x	x	x	n	x	x
CCN(Cc1cccc(F)c1)C(=O)c1cc(-c2ccncc2)nc2ccccc12	x	x	x	n	x	x
O=c1cc(N2CCCCC2)c(-c2ccccc2)nn1Cc1ccc(Cl)cc1Cl	n	18µM	u	u	n	n
Cc1ccc(CNC(=O)C(=O)Nc2c3c(nn2-c2ccccc2)CSC3)cc1	x	n	u	n	x	x
SMILES	RORg inh	TDP1 cell noCPT	DT40 TDP1 CPT	12-LOX inh	ELG1 repair inh	Gal4-VP16 FLuc
COc1ccc(CNC(=O)CCS(=O)(=O)c2ccc3c(c2)CC(C)N3C(=O)C2CC2)cc1 (centres undefined)	n	3.7µM	15µM	n	u	n
COc1cc(CCN2C(=O)N[C@@H](CCc3ccccc3)C(C(C)=O)=C2C)cc(OC)c1OC	n	23.1µM	u	x	n	n
S=C(NCCCc1cnc[nH]1)NCCCN(Cc1ccc(Cl)cc1)c1ccc(Br)cc1	x	n	13µM	x	x	x
CC(Oc1ccccc1)C(=O)Nc1nc2c(s1)C(=O)CC(C)(C)C2 (centres undefined)	n	n	n	n	n	n
COc1ccccc1CCNC(=O)C1CCN(c2nnc(C)c3c(C)n(-c4ccc(C)cc4)nc23)CC1	u	2.9µM	4.6µM	n	u	u
CC1(C(=O)NCCc2c[nH]c3ccccc23)CCN1Cc1csc2ccccc12 (centres undefined)	x	n	n	n	x	x
CCN(CC)S(=O)(=O)c1ccc(C(=O)Nc2nnc(NC(=S)Nc3ccccc3)s2)cc1	u	23µM	u	u	u	u
